Compound activity (PubChem BioAssay)
Anthrax LF prot = blocks Bacillus anthracis lethal factor protease | inhibition, % at 10 µM | P15917 | multiplex microsphere protease cleavage assay, LF | 0.12% of 360,000 active
Target sequence (P15917 whole entry, looked up): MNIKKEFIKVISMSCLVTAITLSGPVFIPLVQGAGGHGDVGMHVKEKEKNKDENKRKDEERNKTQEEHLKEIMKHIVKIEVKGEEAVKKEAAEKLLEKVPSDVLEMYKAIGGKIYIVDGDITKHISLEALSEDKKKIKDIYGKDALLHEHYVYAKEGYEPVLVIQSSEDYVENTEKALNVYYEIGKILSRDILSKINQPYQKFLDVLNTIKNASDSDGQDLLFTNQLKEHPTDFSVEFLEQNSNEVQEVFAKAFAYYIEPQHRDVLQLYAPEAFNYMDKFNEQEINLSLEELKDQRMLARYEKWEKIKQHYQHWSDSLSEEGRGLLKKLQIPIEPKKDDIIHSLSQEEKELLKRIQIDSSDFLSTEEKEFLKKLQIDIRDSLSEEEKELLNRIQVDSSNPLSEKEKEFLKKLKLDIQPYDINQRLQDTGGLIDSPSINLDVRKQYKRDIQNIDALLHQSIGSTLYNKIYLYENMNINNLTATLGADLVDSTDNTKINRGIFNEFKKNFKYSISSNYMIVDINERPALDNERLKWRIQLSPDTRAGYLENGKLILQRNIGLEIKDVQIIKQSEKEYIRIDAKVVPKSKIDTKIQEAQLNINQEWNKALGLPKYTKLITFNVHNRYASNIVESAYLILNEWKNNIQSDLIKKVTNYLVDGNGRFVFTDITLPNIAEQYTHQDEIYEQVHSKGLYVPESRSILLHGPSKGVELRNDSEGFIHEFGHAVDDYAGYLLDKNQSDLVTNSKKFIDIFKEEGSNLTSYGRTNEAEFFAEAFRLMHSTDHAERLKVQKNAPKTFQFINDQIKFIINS
Autofluor counter = compound fluorescence in toxin protease inhibitor counterscreen. AID 624483. 3.1% of 360,000 active. fluorescence intensity (concentration not given with the values). compound autofluorescence counterscreen, microsphere flow cytometry; stronger effect = higher value; in the data active = fluorescence intensity above about 16000; inconclusive = no clear call, values can overlap the other calls
BoNT-F LC inh = BoNT F light chain protease inhibition | inhibition, % at 10 µM | 0.22% of 360,000 active | Multiplex microsphere protease cleavage assay, flow cytometry; in the data active = inhibition above about 35%, passing the limit was not always enough; inconclusive = no clear call, values can overlap the other calls
PriA SSB inh = inhibitors of Klebsiella pneumoniae PriA binding to SSB C-terminal tail | AlphaScreen SSBct-PriA binding, biotinylated peptide | inhibition, % at 33 µM | 0.6% of 430,000 active | AID 1272365; in the data active = inhibition mostly above about 37%, no sharp cut-off; inactive = mostly below about 20%
BoNT A protease = BoNT A light chain protease inhibition. multiplex microsphere protease substrate cleavage, flow cytometry. inhibition, % at 10 µM. 0.17% of 360,000 active. AID 588499
Hits are given with their value; ! = a repeat was not active. Most compounds without a hit are left out; they make up all but 3.1% or so of the library. Cut-off read from the data, not from the text of the source, unless noted: active = inhibition above about 30%; inconclusive = no clear call, values can overlap the other calls; inactive = below that.

Screening O=C(Nc1nc2cc3c(cc2s1)OCO3)C1CCCN1S(=O)(=O)c1ccc(Cl)s1 (stereo not given) returned PriA SSB inh inactive.
O=C(CC1CCCCN1S(=O)(=O)c1ccc(F)cc1)Nc1ccc2c(c1)OCCO2 (stereo not given) was read as PriA SSB inh inactive.
`CCCCS(=O)CC(O)COCC` (stereo not given) gave Anthrax LF prot inactive, Autofluor counter inactive, BoNT-F LC inh inactive, PriA SSB inh inactive and BoNT A protease inactive.
CCn1c(=O)cc(NC2=NCC(C)CN2c2cccc(Cl)c2)n(C)c1=O (stereo not given) was read as Anthrax LF prot inactive, Autofluor counter 19894, BoNT-F LC inh inactive, PriA SSB inh inactive and BoNT A protease inconclusive.
Cc1ccccc1NC(=O)Cn1c(-c2ccccn2)nc2ccccc21 was read as PriA SSB inh inactive.
Screening CCc1nnc(NS(=O)(=O)c2ccc(NC(=O)c3cc(=O)c4ccccc4o3)cc2)s1 returned PriA SSB inh inactive.
Screening CN(C)CCCNS(=O)(=O)c1cc(Cl)ccc1Cl returned Anthrax LF prot inactive, Autofluor counter 20853, BoNT-F LC inh inactive, PriA SSB inh inactive and BoNT A protease inconclusive.
For NS(=O)(=O)c1cc(C(=O)N2CCc3ccccc32)c(Cl)cc1Cl the results were Anthrax LF prot inactive, Autofluor counter 18762, BoNT-F LC inh inactive, PriA SSB inh inactive and BoNT A protease inactive.
c1ccc(-c2noc(CSc3nnnn3C3CCCCC3)n2)cc1 was read as Anthrax LF prot inactive, Autofluor counter 20752, BoNT-F LC inh inactive, PriA SSB inh inactive and BoNT A protease inactive.
For CC[C@@](CNC(=O)CCc1ccccc1Br)(OC)c1ccccc1 the results were PriA SSB inh inactive.
CC(=O)c1cccc(NC(=O)N2C[C@H]3C[C@H](C2)c2cccc(=O)n2C3)c1 was read as PriA SSB inh inactive.
`COc1cc(/C=C2/SC(=S)N(Cc3ccccc3)C2=O)ccc1O` gave Anthrax LF prot inactive, Autofluor counter inactive, BoNT-F LC inh inactive, PriA SSB inh inactive and BoNT A protease 30.
Screening COc1ccccc1-n1ncc2c(C)n[nH]c(=O)c21 returned PriA SSB inh inactive.
`Cc1cc(Br)cc2cccnc12` gave PriA SSB inh inactive.
For O=S(=O)(Nc1cccc2cccnc12)c1ccc(S(=O)(=O)N2CCCC2)cc1 the results were Anthrax LF prot inactive, Autofluor counter inactive, BoNT-F LC inh inactive, PriA SSB inh 44.9 and BoNT A protease inactive.
`CCCCNc1cc(C)oc(=O)c1C(C)=O` gave Anthrax LF prot inactive, Autofluor counter 21662, BoNT-F LC inh inactive, PriA SSB inh inactive and BoNT A protease inactive.
For COc1cc(/C=C2\SC(=S)N(CCC(=O)Nc3ccccn3)C2=O)cc(OC)c1OC the results were Anthrax LF prot inactive, Autofluor counter inactive, BoNT-F LC inh inactive, PriA SSB inh inactive and BoNT A protease inactive.
`Nc1nc(CN2CCCCCC2)nc(Nc2ccc(F)cc2)n1` gave Anthrax LF prot inactive, Autofluor counter inactive, BoNT-F LC inh inactive, PriA SSB inh inactive and BoNT A protease inactive.
Screening O=S(=O)(c1ccc(Br)s1)n1cccn1 returned Anthrax LF prot inactive, Autofluor counter 20761, BoNT-F LC inh inactive, PriA SSB inh inactive and BoNT A protease inconclusive.
`CCOC(=O)CCP(=O)(O)C(C)(O)c1ccccc1` (stereo not given) gave Anthrax LF prot inactive, Autofluor counter 18987, BoNT-F LC inh inactive, PriA SSB inh inactive and BoNT A protease inactive.
Screening CCOC(=O)c1oc2ccccc2c1NC(=O)c1cc2ccccc2oc1=O returned PriA SSB inh inactive.
`Cc1ccc(NC(=O)CSc2nnc(-c3ccc(S(=O)(=O)N4CCCC4)cc3)o2)cc1C` gave Anthrax LF prot inactive, Autofluor counter 21954, BoNT-F LC inh inactive, PriA SSB inh inactive and BoNT A protease inactive.
Screening NC(=O)Cn1nc(C2CC2)c2cnn(-c3ccc(F)cc3)c2c1=O returned PriA SSB inh inactive.
Screening COCCCN1C(=O)/C(=C/c2ccc(O)cc2O)SC1=NS(=O)(=O)c1ccccc1 returned PriA SSB inh inactive.
`CC(C)NC(=S)N/N=C/c1sc(N2CCCCC2)nc1-c1cccs1` gave Anthrax LF prot inactive, Autofluor counter inactive, BoNT-F LC inh inactive and BoNT A protease 32.7.
Screening O=C(COC(=O)C1CCC1)c1c[nH]c2ccccc12 returned Anthrax LF prot inactive, Autofluor counter inactive, BoNT-F LC inh inactive, PriA SSB inh inactive and BoNT A protease inactive.
For Cc1ccc(C)c(S(=O)(=O)N2CCCC2C(=O)O)c1 (stereo not given) the results were PriA SSB inh inactive.
For O=C1CC(N2CCOCC2)C(=O)N1Cc1ccc(N2CCCC2=O)cc1 (stereo not given) the results were Anthrax LF prot inactive, Autofluor counter inactive, BoNT-F LC inh inactive, PriA SSB inh inactive and BoNT A protease inactive.
S=C(NCc1cn2ccccc2n1)Nc1ccccc1 was read as PriA SSB inh inactive.
`COc1ccccc1N1C(C)=CC(=C(C#N)c2nc3ccccc3s2)C=C1C` gave Anthrax LF prot inactive, Autofluor counter inactive, BoNT-F LC inh inactive, PriA SSB inh inactive and BoNT A protease 56.9.
CC(/C=N/NC(=O)c1ccncc1)=C\c1ccc(C(C)C)cc1 was read as Anthrax LF prot inactive, Autofluor counter 22320, BoNT-F LC inh inactive and BoNT A protease inactive.
For C/C(=N\O)c1cc(Cl)cc(Cl)c1O the results were Anthrax LF prot 34, Autofluor counter inactive, BoNT-F LC inh inconclusive and BoNT A protease inactive.
Screening O=C(O)CCC(=O)NNC(=O)CCC1CCCCC1 returned Anthrax LF prot inactive, Autofluor counter inactive, BoNT-F LC inh inactive, PriA SSB inh inactive and BoNT A protease inactive.
`Oc1ccccc1C1=Nc2ncnn2C(c2ccccc2)C1` (stereo not given) gave Anthrax LF prot inactive, Autofluor counter 16346, BoNT-F LC inh inactive, PriA SSB inh inactive and BoNT A protease inactive.
For COc1ccc(C2CC(=O)CC(=O)C2n2cncn2)cc1 (stereo not given) the results were Anthrax LF prot inactive, Autofluor counter 21795, BoNT-F LC inh inactive, PriA SSB inh inactive and BoNT A protease inactive.
O=C(COc1ccccc1)Nc1nnc(S(=O)(=O)N2CCCCC2)s1 was read as Anthrax LF prot inactive, Autofluor counter inactive, BoNT-F LC inh inactive, PriA SSB inh inactive and BoNT A protease inactive.
Screening Cc1onc(-c2ccccc2Cl)c1C(=O)Nc1nnc(SCc2ccccc2F)s1 returned PriA SSB inh inactive.
Screening Cc1ccc(-c2nc(CSc3nc4ccccc4c(=O)n3C)c(C)o2)cc1 returned PriA SSB inh inactive.
O=C(Nc1nc(-c2ccccc2)ns1)c1ccccc1 was read as PriA SSB inh inactive.
For COc1ccccc1OCCNC1CCCC1 the results were Anthrax LF prot inactive, Autofluor counter 21707, BoNT-F LC inh inactive, PriA SSB inh inactive and BoNT A protease inactive.
